Data reported in PubChem BioAssay (NCI).
About 83,000 compounds went through this panel and 20% of them were active in at least one assay; those are over-represented in the sample as a whole.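 Results are percent growth after 48 hours of single-concentration exposure. 100 means growth as in untreated cells, lower positive values show inhibition; negative values down to -100 show cell death.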 Activity calls are given as the source filed them. How the source made its calls: active means growth percent below 10; inactive means the rest.

What was measured:
Test in all cases: NCI-60 one-dose screen, 48 h (100 = growth as untreated, 0 = no growth, -100 = all killed)
Details in all cases: 10 µM unless noted
[1] = tested on: SR leukemia
[2] = tested on: RPMI-8226 leukemia
[3] = tested on: OVCAR-8 ovarian
[4] = tested on: OVCAR-5 ovarian
[5] = tested on: OVCAR-4 ovarian
[6] = tested on: SK-OV-3 ovarian
[7] = tested on: IGROV1 ovarian
[8] = tested on: OVCAR-3 ovarian
[9] = tested on: HS 578T breast
[10] = tested on: NCI/ADR-RES ovarian

Measured: growth

O=C1CCCCN1c1ccc(C2=NCCCN2)cc1
inactive: [1] 99.8% | [2] 57.4% | [3] 104% | [4] 95.9% | [5] 91.3% | [6] 119% | [7] 95.9% | [8] 83.9% | [9] 73.2% | [10] 103%

C#CCOc1cccc(Nc2ncnc3cc(NC(=O)CCl)ccc23)c1
active: [1] -47.7% | [2] -43.9% | [3] -30.2% | [4] -73% | [5] -41% | [6] -55.8% | [7] -64.6% | [8] -76.7% | [9] -1.12% | [10] -21.9%

CSc1ccc2c3c(n(C[C@H](O)CO)c(=O)c2c1)-c1ccccc1C3=O
active: [1] 1.4% | [2] -17.3%
inactive: [3] 33.3% | [4] 62.2% | [5] 85% | [6] 81.6% | [7] 52.5% | [8] 76.5% | [9] 83.3% | [10] 56%

c1ccc2cc(Cn3cc(CSc4nc5ccccc5s4)nn3)ccc2c1
inactive: [1] 103% | [2] 95.7% | [3] 90.7% | [4] 99.7% | [5] 98.1% | [6] 93.3% | [7] 93.9% | [8] 103% | [9] 87.1% | [10] 96.9%

CCn1cc(C(=O)N/N=C/c2ccccc2)c(=O)c2cc(F)c(N3CCNC(C)C3)c(F)c21 (stereo not given)
inactive: [3] 28.4% | [4] 67% | [5] 70.7% | [6] 104% | [7] 58% | [9] 69.7% | [10] 56%
active: [1] -14.6% | [2] -42.4% | [8] -75%

O=C(/C=C/C12c3ccccc3C(c3ccccc31)C1C(=O)NC(=O)C12)c1ccc(Cl)cc1Cl (stereo not given)
inactive: [3] 11.1% | [4] 37.6% | [5] 42.9% | [6] 49.9% | [7] 23.4% | [9] 30.5%
active: [1] 2.74% | [2] -22.3% | [8] -29.3% | [10] 5.85%

O=C1c2cccnc2C(=O)c2c1c(C(=O)OCCc1ccccn1)c1ccccn21
active: [1] -10.9% | [2] -27.2% | [3] -14% | [4] 9.08% | [5] 4.6% | [6] -66.5% | [7] -0.716% | [8] -16.1% | [9] -28.6% | [10] -26.4%

Nc1nc2ccccc2c2c(=O)c3cc(Cl)ccc3sc12
active: [8] -22.8%
inactive: [1] 94.8% | [2] 102% | [3] 99.2% | [4] 97.9% | [5] 87.9% | [6] 79.8% | [7] 90.2% | [9] 100% | [10] 108%

c1ccc(Nc2nc3c(s2)CCc2c[nH]cc2-3)nc1
inactive: [1] 75.8% | [2] 89% | [3] 90.7% | [4] 108% | [5] 78% | [6] 83.7% | [7] 86.2% | [8] 74.1% | [9] 96% | [10] 92.7%

CCCCn1c(NC(C)=O)c(S(=O)(=O)c2ccccc2)c2nc3ccccc3nc21
inactive: [1] 86.9% | [2] 107% | [3] 98.9% | [4] 93.2% | [5] 100% | [6] 98.5% | [7] 76.3% | [8] 95.7% | [9] 95.9% | [10] 97.7%

CCn1cc(C(=O)O)c(=O)c2cc(F)c(N3CCN(CC(=O)Nc4ccccc4)C(C)C3)c(F)c21 (stereo not given)
inactive: [1] 109% | [2] 102% | [3] 98.3% | [4] 98.3% | [5] 82.4% | [6] 90.7% | [7] 103% | [8] 104% | [9] 91.1% | [10] 96.7%

COc1cc2c3c(c4c5ccccc5[nH]c4c2c(OC)c1OC)C(=O)N(CCN1CCCCC1)C3=O
active: [2] -12% | [3] -35.5% | [7] -68.8% | [8] -20.7%
inactive: [1] 21.6% | [4] 52.4% | [5] 15.7% | [6] 54.7% | [9] 52.2% | [10] 24.6%

CC1(C)CC[C@]23CC[C@]4(C)[C@H](CC[C@@H]5[C@@]6(C)C/C(=C/O)C(=O)C(C)(C)[C@@H]6CC[C@]54C)[C@H]2[C@H]1OC3
inactive: [1] 95.1% | [2] 100% | [3] 104% | [4] 107% | [5] 111% | [6] 110% | [7] 106% | [8] 121% | [9] 111% | [10] 104%

CC/C(=C(/c1ccc(O)cc1)c1ccc(OCCN2CCCCC2)cc1)c1ccc(OC)cc1
active: [1] -23.3%
inactive: [2] 62.6% | [3] 91.5% | [4] 90.9% | [5] 90.4% | [6] 99.3% | [7] 85.3% | [8] 66.1% | [9] 92.2% | [10] 77.6%

COc1cccc(CNc2c3ccccc3nc3ccccc23)c1OC
inactive: [1] 17.5% | [2] 17% | [3] 39.2% | [4] 43% | [5] 36.6% | [6] 66% | [7] 23.2% | [8] 65.1% | [9] 64.3% | [10] 33.2%

Cn1cc(-c2csc(-c3cn(CCCN4CCOCC4)c4ccc(F)cc34)n2)c2cccnc21
inactive: [1] 48.4% | [2] 34.8% | [3] 47.6% | [4] 73% | [5] 56.6% | [6] 80% | [7] 76.3% | [8] 77.6% | [9] 46.6% | [10] 53.8%

COc1ccc(C=Nc2c(C(=O)Nc3cccc(Cl)c3C)sc3nc(C)c(C(=O)/C=C/c4ccc(OC)cc4)cc23)cc1
active: [8] 4.94% | [9] -1.89%
inactive: [1] 30.8% | [2] 14.9% | [3] 21% | [4] 31.3% | [5] 58.2% | [6] 40.9% | [7] 38.3% | [10] 10.9%

CCN(CC)CCN1C(=O)c2c(c3c4ccccc4[nH]c3c3ccc4ccccc4c23)C1=O
active: [1] -22.5% | [2] -33.1% | [3] -29.1% | [4] -85.8% | [5] -79.5% | [10] -40.9%
inactive: [6] 83.1% | [7] 76.1% | [8] 109% | [9] 87.4%

CC(O)CNC(Cc1ccccc1)c1ccc2c(c1)OCO2 (stereo not given)
inactive: [1] 101% | [2] 90.3% | [3] 97.1% | [4] 59.6% | [5] 102% | [6] 66.2% | [7] 101% | [8] 98.7% | [9] 103% | [10] 94.7%

O=C1/C(=C/c2cccc(Br)c2)COc2ccc(O)cc21
inactive: [3] 54.1% | [4] 89.8% | [5] 83.4% | [6] 115% | [7] 78% | [8] 49.1% | [9] 60.3% | [10] 47.6%
active: [1] 4.39% | [2] -27.3%

COc1ccc(C/C(C)=C(\c2ccc(O)cc2)c2ccc(OCCN3CCCCC3)cc2)cc1
inactive: [1] 22.1% | [2] 71.9% | [3] 90.7% | [4] 83.2% | [5] 87.1% | [6] 105% | [7] 80.6% | [8] 88.9% | [9] 86.8% | [10] 90.5%

CSc1ccc2c3c(n(CCCn4ccnc4)c(=O)c2c1)-c1ccccc1C3=O
active: [1] 3.2%
inactive: [2] 28.9% | [3] 40.2% | [4] 76.5% | [5] 71.8% | [6] 50.9% | [7] 58.9% | [8] 64.5% | [9] 91.4% | [10] 35.4%
